This is a sample that favours compounds with a hit; in the whole collection about 1.1% have one here.
NCOA2 inhibitor: inhibits human steroid receptor coactivator 2; Q15596; HEK293 GAL4-SRC2 luciferase reporter, luminescence; 0.17% of 370,000 active; inhibition, % at 9 µM; AID 651957;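 active means inhibition above the mean inhibition of all tested compounds plus 3 SD, set per campaign, cut at about 52% in these data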;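 further: 0% = DMSO treated cells and 100% = cells given Gossypol at 36 µM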
SRC3 inh: human NCOA3 inhibition. Q9Y6Q9. HEK293 GAL4-SRC3 luciferase reporter, luminescence. inhibition, % at 3.6 µM. 0.17% of 360,000 active;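 active means inhibition above a per-campaign cutoff, the mean of all compounds plus 3 SD, cut at about 60% in these data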;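 further: 0% = DMSO-treated cells and 100% = gossypol-treated cells at 36 µM; higher means less SRC3-driven luciferase light from the GAL4 reporter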
SRC1 inh: inhibits human SRC1 coactivator; Q15788; 0.12% of 360,000 active; inhibition, % at 3.6 µM; HEK293 GAL4-SRC1 luciferase reporter, luminescence; AID 588354;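 active means inhibition above the campaign mean plus 3 SD, with each screening campaign given its own cutoff, cut at about 60% in these data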;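 further: 0% = DMSO treated cells and 100% = gossypol at 36 µM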
Target sequence (Q15788 whole entry, looked up, the tested form may be a part): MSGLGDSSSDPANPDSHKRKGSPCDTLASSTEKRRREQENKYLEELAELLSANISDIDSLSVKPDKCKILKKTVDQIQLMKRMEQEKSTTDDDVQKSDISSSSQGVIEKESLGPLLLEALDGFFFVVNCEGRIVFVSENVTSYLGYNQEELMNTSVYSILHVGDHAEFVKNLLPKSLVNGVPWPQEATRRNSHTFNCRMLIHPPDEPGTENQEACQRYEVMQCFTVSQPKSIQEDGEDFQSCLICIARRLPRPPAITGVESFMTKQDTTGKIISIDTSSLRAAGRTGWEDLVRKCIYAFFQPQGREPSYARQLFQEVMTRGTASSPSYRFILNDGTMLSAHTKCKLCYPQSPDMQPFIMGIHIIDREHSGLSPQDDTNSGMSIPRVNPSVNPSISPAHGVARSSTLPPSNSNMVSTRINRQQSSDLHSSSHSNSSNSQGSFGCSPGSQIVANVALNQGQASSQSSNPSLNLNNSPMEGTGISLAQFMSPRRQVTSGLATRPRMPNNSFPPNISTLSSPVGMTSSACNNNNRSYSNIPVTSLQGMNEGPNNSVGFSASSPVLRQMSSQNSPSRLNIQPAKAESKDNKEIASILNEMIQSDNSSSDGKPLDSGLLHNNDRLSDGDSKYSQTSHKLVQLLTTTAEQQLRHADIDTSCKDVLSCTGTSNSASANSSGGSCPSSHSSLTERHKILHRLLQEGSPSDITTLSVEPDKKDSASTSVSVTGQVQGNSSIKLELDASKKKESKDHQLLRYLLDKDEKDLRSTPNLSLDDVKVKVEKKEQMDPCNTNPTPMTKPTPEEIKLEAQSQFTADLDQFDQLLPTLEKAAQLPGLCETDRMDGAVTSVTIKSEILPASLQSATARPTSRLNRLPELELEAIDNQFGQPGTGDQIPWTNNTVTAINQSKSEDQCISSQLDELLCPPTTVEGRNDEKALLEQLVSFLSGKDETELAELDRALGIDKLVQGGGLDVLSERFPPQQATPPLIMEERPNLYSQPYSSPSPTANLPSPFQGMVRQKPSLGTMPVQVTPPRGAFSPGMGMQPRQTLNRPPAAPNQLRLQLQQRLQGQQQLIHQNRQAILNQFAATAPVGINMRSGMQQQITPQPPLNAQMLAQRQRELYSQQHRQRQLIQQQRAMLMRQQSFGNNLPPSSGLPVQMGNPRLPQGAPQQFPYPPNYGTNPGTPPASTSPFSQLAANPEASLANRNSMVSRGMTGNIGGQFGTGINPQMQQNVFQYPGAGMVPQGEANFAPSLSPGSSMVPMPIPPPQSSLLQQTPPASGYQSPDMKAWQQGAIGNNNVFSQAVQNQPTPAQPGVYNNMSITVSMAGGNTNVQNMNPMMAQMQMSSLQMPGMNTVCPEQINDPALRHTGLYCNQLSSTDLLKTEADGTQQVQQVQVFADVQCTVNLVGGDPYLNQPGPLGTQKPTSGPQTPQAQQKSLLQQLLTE
LRH-1 inv ag: inverse agonists of human LRH-1 (NR5A2); inhibition, % at 3.6 µM; HEK293T StAR-luciferase reporter, LRH-1 transfected, 24 h; AID 602396; O00482; 0.13% of 360,000 active;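 active means inhibition above the mean inhibition of all tested compounds plus 3 SD, cut at about 73% in these data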;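 further: 0% = DMSO wells and 100% = reporter-only cells lacking LRH-1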
COUP-TFII inh: blocks human COUP-TFII nuclear receptor. HEK293T NGFI-A luciferase reporter, luminescence. 0.7% of 370,000 active. inhibition, % at 8.6 µM;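 active means inhibition above a per-plate cutoff, mean inhibition of test wells between control levels plus 3 SD, cut at about 38% in these data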;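 further: cells cotransfected with COUP-TFII expression vector driving the NGFI-A reporter; 0% = median of COUP-TF2 test wells and 100% = reporter-only cells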
GalR3 antagonist: blocks the human galanin receptor 3; HEK293 GalR3-CNG cAMP membrane potential fluorescence; galR3 body fused to GalR1 C-terminus; 0.44% of 360,000 active; inhibition, % at 3 µM; O60755;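 active means inhibition above the screen-wide average plus 3 SD, cut at about 13% in these data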;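 further: forskolin and galanin both at EC90 stimulate the cells; cAMP rise reported by CNG channel membrane potential dye signal; 0% = forskolin plus galanin with DMSO and 100% = forskolin alone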
GalR3 antag conf: confirmation of human galanin receptor 3 antagonists | HEK293 GalR3 CNG cAMP biosensor, membrane potential fluorescence; galR3 fused to GalR1 carboxy tail; challenged with forskolin and galanin at EC90 | AID 652245 | inhibition, % at 3 µM | 59% of 1,600 active | shares compounds with GalR3 antagonist;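 active means inhibition above the primary screen's cutoff, the mean inhibition of all screened compounds plus 3 SD, cut at about 13% in these data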;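 further: 0% = forskolin plus galanin and 100% = forskolin alone with DMSO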
CNG parental: acts as nonspecific agonist in parental HEK-CNG cells | 10% of 1,600 active | activation, % at 3 µM | shares compounds with GalR3 antagonist | HEK293-CNG parental cells, cAMP membrane potential fluorescence; normalised: DMSO wells 0%, forskolin wells 100%; in the data active means activation above about 1.3%
Gal4-VP16 ctr: counter-screen for COUP-TFII antagonists: inhibitors of VP16; shares compounds with COUP-TFII inh; HEK293 Gal4-VP16 luciferase reporter, luminescence; inhibition, % at 8.5 µM; 25% of 2,500 active; AID 687007; in the data active means inhibition above about 13%
COUP-TFII conf: COUP-TFII (NR2F2) inhibition, confirmation assay. HEK293 NGFI-A luciferase reporter, luminescence. 45% of 2,500 active. shares compounds with COUP-TFII inh. inhibition, % at 8.5 µM. AID 687008;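 active means mean inhibition over three repeats above a set limit taken from the earlier primary screen, cut at about 38% in these data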;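 further: 100% = cells given the luciferase reporter alone without the COUP-TF2 vector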
* hit, by the source's call; x = no result shown.

SMILES | NCOA2 inhibitor | SRC3 inh | SRC1 inh | LRH-1 inv ag | COUP-TFII inh | GalR3 antagonist | GalR3 antag conf | CNG parental | Gal4-VP16 ctr | COUP-TFII conf
O=C(CCCc1nc(-c2ccc(Cl)cc2)no1)Nc1cccnc1 | 22 | 5 | 9 | 17 | 41* | -5 | x | x | 0 | 22
CC(=O)Nc1ccc(C(CCCc2ccccc2)C2=CCCCC2)cc1 (configuration not stated) | 14 | x | x | x | 5 | x | x | x | x | x
Cc1ccc2c(c1)C1CS(=O)(=O)N(CCc3ccccc3)C(=O)N1C2 (configuration not stated) | -1 | x | x | x | 2 | x | x | x | x | x
CC(C)c1ccc(NC2CCCN(C(=O)c3n[nH]c4c3CCC4)C2)cc1 (configuration not stated) | 14 | -11 | 1 | 28 | 38* | 31* | 36* | 0 | -5 | 24
CCOC(=O)[C@]12CCCCC/C=C\1N(Cc1ccc(OC)cc1)C(=O)[C@H]2CC(=O)N1CCCCC1 | -3 | x | x | x | 8 | x | x | x | x | x
O=C(Nc1ccc(S(=O)(=O)Nc2ccccc2)cc1)c1ccc(CN2CCOCC2)cc1 | 27 | 33 | 22 | 48 | 69* | 98* | 110* | -1 | 9 | 25
CCN(CC)C(=O)CC[C@@H]1CC[C@]2(CCCN(Cc3cccc4ccccc34)C2)O1 | 23 | x | x | x | 9 | x | x | x | x | x
CCN(CC)S(=O)(=O)c1cccc(NC(=O)COC(=O)c2[nH]c(C)c(C(C)=O)c2C)c1 | 21 | 41 | 45 | 40 | 62* | 28* | 97* | 0 | 2 | 60*
O=C(Nc1ccc(Oc2ccccc2)cc1)c1csc([C@H]2C[C@H](O)[C@@H](CO)O2)n1 | 17 | 10 | 11 | 44 | 77* | 84* | 109* | -1 | -4 | 61*
CCCCC(=O)N1CCN(C(=O)c2ccc3c(c2)nc(C)n3C2CCCC2)CC1 | 2 | x | x | x | -11 | x | x | x | x | x
COCCCN1C(=O)[C@H](CC(=O)N2CCCCC2)[C@]2(C(=O)OC)CCCCC=C12 | -8 | x | x | x | -17 | x | x | x | x | x
Cc1cc(C)cc(C(=O)OCCN2CCN(C3CN(Cc4cn(Cc5ccc([N+](=O)[O-])cc5)nn4)S(=O)(=O)C3)CC2)c1 (configuration not stated) | 14 | x | x | x | 23 | x | x | x | x | x
CCN1/C(=C/c2ccc3cc(C)ccc3[n+]2CC)Sc2cc(C)c(C)cc21 | 30 | 56 | 32 | 68 | 78* | 51* | 58* | 9.7* | 8 | 64*
O=C(c1ccncc1F)N1CCC(n2nnc3ncccc32)CC1 | 10 | x | x | x | -15 | x | x | x | x | x
COC(=O)c1ccc(NC(=O)c2ccc(CN3CCOCC3)cc2)cc1 | 10 | 1 | -2 | 21 | 48* | 92* | 4 | 0 | -4 | 16
O=S1(=O)C=CCN1Cc1cn(Cc2cccc(Cl)c2)nn1 | -16 | x | x | x | -11 | x | x | x | x | x
CC(C)c1cc(C(C)C)c(S(=O)(=O)N2CCC(c3cn4ccccc4n3)CC2)c(C(C)C)c1 | -12 | x | x | x | 18 | x | x | x | x | x
Cc1nc2ccccc2n1Cc1ccc(Br)cc1 | 28 | 18 | 5 | 38 | 58* | 83* | 108* | 0 | -12 | 50*
COc1ccc(CCNC(=O)COC(=O)/C=C/c2cccs2)cc1 | -17 | -1 | -9 | 2 | 5 | x | 0 | 1 | x | x
COc1cc(/C=N/NC(=O)CN(CCc2ccccc2)S(=O)(=O)c2ccc(NC(C)=O)cc2)cc(OC)c1OC | -13 | 14 | 8 | -11 | 8 | 4 | x | x | x | x
O=C(CSc1nnc(-c2cccnc2)s1)Nc1ccnc2ccccc12 | 41 | 36 | 26 | 51 | 65* | 90* | 119* | 0 | 7 | 62*
COc1ccc(NC(=O)CSc2ncnc3scc(-c4ccc(C)cc4)c23)cc1OC | 0 | x | x | x | -2 | x | x | x | x | x
O=c1cc(-c2ccc(O)cc2)oc2c1ccc1ccccc12 | -24 | 12 | 4 | -14 | 5 | -9 | x | x | x | x
CCc1ccc(CN(C)C(=O)c2cc(COc3cccc4cnccc34)on2)cc1 | 18 | 34 | 14 | 37 | 66* | 14* | 84* | 1 | -7 | 57*
Cc1nc(CN(C)C(=O)c2cc(COc3ccc4ncccc4c3)on2)cs1 | 29 | 30 | 12 | 36 | 58* | 68* | 108* | 0 | 0 | 52*
SMILES | NCOA2 inhibitor | SRC3 inh | SRC1 inh | LRH-1 inv ag | COUP-TFII inh | GalR3 antagonist | GalR3 antag conf | CNG parental | Gal4-VP16 ctr | COUP-TFII conf
O=S(=O)(c1ccccc1)N1CCC(O)(CSc2ccc(Cl)cc2)CC1 | 28 | 32 | -14 | 19 | 54* | 93* | 108* | -1 | 5 | 37
N#Cc1cc2c(nc1SCC(=O)N1CCOCC1)CCCCC2 | 23 | 65* | 57 | 59 | 53* | 0 | x | x | 55* | 77*
Cc1ccc2nc(-c3ccc(NC(=O)CSc4nnc(-c5cccc(Cl)c5)n4Cc4ccco4)cc3)sc2c1 | -80 | x | x | x | -24 | x | x | x | x | x
CC1=CC(=O)C(C(C)C)=C/C1=N/OS(=O)(=O)c1ccccc1 | 14 | -16 | -35 | 9 | 58* | 92* | 35* | 0 | 10 | 13
CCOC(=O)Cc1ccc(NC(=O)c2ccccc2Br)cc1 | -11 | -3 | -5 | 10 | 2 | -5 | x | x | x | x
O=C(NC1CCN(Cc2ccccc2)CC1)c1ccc2c(c1)[nH]c(=O)n2Cc1ccc(F)cc1 | -1 | 20 | -8 | 19 | 64* | 55* | 59* | 1 | 3 | 34
CCOC(=O)Cc1csc(NC(=O)/C=C/c2ccc(Cl)cc2)n1 | -2 | -11 | -1 | -14 | 44* | -6 | x | x | -66 | 5
O=[N+]([O-])c1ccc(N=Nc2c(Cl)cc(O)cc2Cl)cc1 | 3 | 53 | 19 | -34 | 64* | 35* | 31* | 3.9* | -73 | 49*

Screening data as filed in PubChem BioAssay.
